This is part of a sample that, as a whole, favours compounds with a hit. Of some 79,000 tested, about 15% had one in any assay. Activity calls are given as the source filed them. Cut-off read from the data, not from the text of the source: active = growth inhibition above about 70%; inactive = the rest.
Assay: NCI Yeast Anticancer Drug Screen. Data for the bub3 strain (AID 167)
Conditions: S. cerevisiae bub3 mutant strain, at 5.0 µM (retest, dose inferred, filed as 0.5), stronger effect = higher value
Outline: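 Growth of a checkpoint-deficient yeast mutant is measured after compound exposure. Values represent inhibition relative to vehicle.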

Row | Compound | growth inhibition
1 | Nc1ncnc(N2CCOCC2)c1N | -3% (inactive)
2 | CN(C)c1ccc2c(NCCCCCCNc3ccnc4cc(N(C)C)ccc34)ccnc2c1 | -2% (inactive)
3 | CC(C)N=Cc1cc(Br)cc(Br)c1O.CC(C)N=Cc1cc(Br)cc(Br)c1O.[Co] | 98% (active)
4 | O=C1c2ccc(O)cc2C(=O)c2c1ccc(O)c2O | 37% (inactive)
5 | COc1cc2c[n+](C)c3c4cc(OC)c(OCc5ccccc5)cc4c(OCc4ccccc4)cc3c2cc1OC | 16% (inactive)
6 | O=C(Nc1ccc(Cl)cc1)OCC1C2C=CC(C2)C1CO (stereo not given) | -3% (inactive)
7 | Cn1nc(-c2ccccc2NC(=O)C(F)(F)F)c(=O)n(C)c1=S | 4% (inactive)
8 | OCc1c2c(cc3c1CC1(C3)Cc3cc4c(c(CO)c3C1)CCC4)CCC2 | 18% (inactive)
9 | O=C(C[n+]1ccccc1)N=N/C(C(=O)Nc1c(Cl)c(O)c2ccccc2c1O)=C1/C(=O)Oc2cc(O)ccc2C1=O | 24% (inactive)
10 | Cc1cc(Cl)c(O)c(-c2cc(-c3ccccc3O)c(C#N)c(N)n2)c1 | -59% (inactive)
11 | CCCCNc1ncc(OCC)c(NCCCC)n1 | 39% (inactive)
12 | C#CCCCCCOC(=O)c1cc([N+](=O)[O-])cc([N+](=O)[O-])c1 | 98% (active)
13 | C=C(C)C1(C(=O)OCC(Cl)(Cl)Cl)NC(=O)C(NC(=O)COc2ccccc2)=CO1 (stereo not given) | 3% (inactive)
14 | Cc1ccc(SCC#CC#CCS(=O)c2ccc(C)cc2)cc1 (stereo not given) | 82% (active)
15 | CCCCCCCCCCCCCCCC1C(N)C(=O)N(C)N1C (stereo not given) | -51% (inactive)
16 | O=c1c(O)cc2c(O)oc3c(=O)c(O)c(O)c4c(O)oc1c2c43 | 25% (inactive)
17 | CCCCN(CCCC)CCNc1ccc(NS(=O)(=O)c2ccccc2)c2sc3ccccc3c(=O)c12 | 32% (inactive)
18 | CCOC(=O)CC(N)CC(=O)OCC | -67% (inactive)
19 | O=c1cc(Cl)c(Cl)nn1-c1ccccc1 | 4% (inactive)
20 | CC(=O)Nc1ccc(-c2ccccc2)cc1[N+](=O)[O-] | 1% (inactive)

Row | Compound | growth inhibition
21 | O=C1OC(c2ccccc2)N/C1=C\c1ccc2c(c1)OCO2 (stereo not given) | 22% (inactive)
22 | CCOc1c(N=Nc2ccc(Cl)cc2)c(-c2ccccc2)nn1C(=S)S | 0% (inactive)
23 | BrCN(CBr)c1ccc2c(c1)Cc1cc(Br)ccc1-2 | 1% (inactive)
24 | COc1cc(NCCCCCCCC2CCCCN2)c2ncccc2c1 (stereo not given) | 0% (inactive)
25 | Cc1cc(Br)cc(C)c1NC(=O)C(=O)C(C(=O)c1ccc2ccccc2c1)C1OC(=O)c2ccccc21 (stereo not given) | 5% (inactive)
26 | O=Cc1cc2c(s1)C(=O)c1sccc1C2=O | 94% (active)
27 | C=C1CC2(CC(C(C)C)CCC2C)OC1=O (stereo not given) | 42% (inactive)
28 | CCSC(=Nc1nc2ccc(NC(C)=O)cc2s1)SCC | -2% (inactive)
29 | CCOc1ccc2c(c1)n([O-])c1cc(Br)ccc1[n+]2=O | 33% (inactive)
30 | CCCCC(CCCC)=NNC(=S)SC | 2% (inactive)
31 | COc1ccc2c(c1)CCc1c(CO)c(COC(=O)NC(C)C)n(C)c1-2 | 5% (inactive)
32 | CSc1cc2c(cc1N)Cc1ccccc1-2 | -1% (inactive)
33 | O=C1C=C(c2ccccc2)OC(c2ccccc2)C1 (stereo not given) | -68% (inactive)
34 | CCOc1ccc2nc([NH-])sc2c1.CCOc1ccc2nc([NH-])sc2c1.[Cl][Pt+2][Cl] | -2% (inactive)
35 | Cc1nc2c(Cl)nc(Cl)nc2s1 | 15% (inactive)
36 | Cc1cc(O)n(Cc2ccccc2)c(=O)c1 | -70% (inactive)
37 | NCCC1=CCCCC1 | -4% (inactive)
38 | CCOC(=O)/C(=C\n1c(=O)sc2ccccc21)C(=O)c1ccccc1 | 21% (inactive)
39 | Cc1ccc(S(=O)(=O)Nc2ccccc2C=O)cc1 | 4% (inactive)
40 | CC1COC(c2cn[nH]c2C(N)=O)C1O (stereo not given) | 4% (inactive)

Same assay, conditions: S. cerevisiae bub3 mutant strain, at 50.0 µM (retest, dose inferred, filed as 5.0), stronger effect = higher value

Row | Compound | growth inhibition
41 | Nc1ncnc(N2CCOCC2)c1N | -2% (inactive)
42 | CN(C)c1ccc2c(NCCCCCCNc3ccnc4cc(N(C)C)ccc34)ccnc2c1 | 97% (active)
43 | CC(C)N=Cc1cc(Br)cc(Br)c1O.CC(C)N=Cc1cc(Br)cc(Br)c1O.[Co] | 99% (active)
44 | O=C1c2ccc(O)cc2C(=O)c2c1ccc(O)c2O | 94% (active)
45 | COc1cc2c[n+](C)c3c4cc(OC)c(OCc5ccccc5)cc4c(OCc4ccccc4)cc3c2cc1OC | 95% (active)
46 | O=C(Nc1ccc(Cl)cc1)OCC1C2C=CC(C2)C1CO (stereo not given) | 92% (active)
47 | Cn1nc(-c2ccccc2NC(=O)C(F)(F)F)c(=O)n(C)c1=S | 27% (inactive)
48 | OCc1c2c(cc3c1CC1(C3)Cc3cc4c(c(CO)c3C1)CCC4)CCC2 | 97% (active)
49 | O=C(C[n+]1ccccc1)N=N/C(C(=O)Nc1c(Cl)c(O)c2ccccc2c1O)=C1/C(=O)Oc2cc(O)ccc2C1=O | 98% (active)
50 | Cc1cc(Cl)c(O)c(-c2cc(-c3ccccc3O)c(C#N)c(N)n2)c1 | 73% (active)
51 | CCCCNc1ncc(OCC)c(NCCCC)n1 | 23% (inactive)
52 | C#CCCCCCOC(=O)c1cc([N+](=O)[O-])cc([N+](=O)[O-])c1 | 99% (active)
53 | C=C(C)C1(C(=O)OCC(Cl)(Cl)Cl)NC(=O)C(NC(=O)COc2ccccc2)=CO1 (stereo not given) | 44% (inactive)
54 | Cc1ccc(SCC#CC#CCS(=O)c2ccc(C)cc2)cc1 (stereo not given) | 98% (active)
55 | CCCCCCCCCCCCCCCC1C(N)C(=O)N(C)N1C (stereo not given) | 95% (active)
56 | O=c1c(O)cc2c(O)oc3c(=O)c(O)c(O)c4c(O)oc1c2c43 | 90% (active)
57 | CCCCN(CCCC)CCNc1ccc(NS(=O)(=O)c2ccccc2)c2sc3ccccc3c(=O)c12 | 94% (active)
58 | CCOC(=O)CC(N)CC(=O)OCC | -79% (inactive)
59 | O=c1cc(Cl)c(Cl)nn1-c1ccccc1 | 84% (active)
60 | CC(=O)Nc1ccc(-c2ccccc2)cc1[N+](=O)[O-] | 5% (inactive)

Row | Compound | growth inhibition
61 | O=C1OC(c2ccccc2)N/C1=C\c1ccc2c(c1)OCO2 (stereo not given) | 19% (inactive)
62 | CCOc1c(N=Nc2ccc(Cl)cc2)c(-c2ccccc2)nn1C(=S)S | 94% (active)
63 | BrCN(CBr)c1ccc2c(c1)Cc1cc(Br)ccc1-2 | -2% (inactive)
64 | COc1cc(NCCCCCCCC2CCCCN2)c2ncccc2c1 (stereo not given) | 88% (active)
65 | Cc1cc(Br)cc(C)c1NC(=O)C(=O)C(C(=O)c1ccc2ccccc2c1)C1OC(=O)c2ccccc21 (stereo not given) | 23% (inactive)
66 | O=Cc1cc2c(s1)C(=O)c1sccc1C2=O | 99% (active)
67 | C=C1CC2(CC(C(C)C)CCC2C)OC1=O (stereo not given) | 53% (inactive)
68 | CCSC(=Nc1nc2ccc(NC(C)=O)cc2s1)SCC | 94% (active)
69 | CCOc1ccc2c(c1)n([O-])c1cc(Br)ccc1[n+]2=O | 92% (active)
70 | CCCCC(CCCC)=NNC(=S)SC | 80% (active)
71 | COc1ccc2c(c1)CCc1c(CO)c(COC(=O)NC(C)C)n(C)c1-2 | 40% (inactive)
72 | CSc1cc2c(cc1N)Cc1ccccc1-2 | 91% (active)
73 | O=C1C=C(c2ccccc2)OC(c2ccccc2)C1 (stereo not given) | -25% (inactive)
74 | CCOc1ccc2nc([NH-])sc2c1.CCOc1ccc2nc([NH-])sc2c1.[Cl][Pt+2][Cl] | -6% (inactive)
75 | Cc1nc2c(Cl)nc(Cl)nc2s1 | 98% (active)
76 | Cc1cc(O)n(Cc2ccccc2)c(=O)c1 | 4% (inactive)
77 | NCCC1=CCCCC1 | 96% (active)
78 | CCOC(=O)/C(=C\n1c(=O)sc2ccccc21)C(=O)c1ccccc1 | 57% (inactive)
79 | Cc1ccc(S(=O)(=O)Nc2ccccc2C=O)cc1 | 49% (inactive)
80 | CC1COC(c2cn[nH]c2C(N)=O)C1O (stereo not given) | 24% (inactive)

— PubChem BioAssay (NCI)
